Assay results as given in PMC7862700, “An all-to-all approach to the identification of sequence-specific readers for epigenetic DNA modifications on cytosine”.

Tests used:
Assay in all cases: DAPPL (digital affinity profiling via proximity ligation, sequencing); 10 mM Tris-HCl pH 7.5, 50 mM NaCl, 1 mM DTT, 4% glycerol, room temperature, 30 min; GST-TFs on glutathione beads, 16-mer random dsDNA library, 0.1% formaldehyde crosslink after washing; high values mean tight binding
Conditions in all cases: protein: recombinant; tags: N-terminal GST; dsDNA, one strand shown
[1] = target: T1, FLI1 (Homo sapiens, UniProt Q01543 1-452)
T1 sequence: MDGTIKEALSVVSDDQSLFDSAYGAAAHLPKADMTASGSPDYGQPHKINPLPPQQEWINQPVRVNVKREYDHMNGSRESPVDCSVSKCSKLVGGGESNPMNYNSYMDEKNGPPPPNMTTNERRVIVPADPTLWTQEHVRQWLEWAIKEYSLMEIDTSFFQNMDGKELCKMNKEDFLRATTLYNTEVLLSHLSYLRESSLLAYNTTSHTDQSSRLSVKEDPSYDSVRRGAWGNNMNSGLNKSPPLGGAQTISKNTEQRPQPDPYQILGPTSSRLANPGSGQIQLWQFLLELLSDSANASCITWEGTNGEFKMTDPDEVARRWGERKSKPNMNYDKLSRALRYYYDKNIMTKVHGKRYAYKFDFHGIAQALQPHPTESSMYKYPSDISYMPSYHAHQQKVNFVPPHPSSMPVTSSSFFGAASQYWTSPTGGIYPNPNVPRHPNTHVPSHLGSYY
How it was run: (§1)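 Pools were built from human transcription factors expressed in yeast as GST fusions, captured on glutathione beads and DNA-barcoded, along with a tag-only sample. Incubation with 200 nmole of a 16-mer random double-stranded DNA library lasted 30 min at room temperature in Tris/NaCl/DTT/glycerol buffer, and was followed by washing, 0.1% formaldehyde crosslinking, proximity ligation, PCR amplification and Illumina NextSeq500 sequencing. Binding signal is the quotient of each hexamer's read frequency for a factor and its frequency for the tag-only sample.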

[2] = target: T2, ELK1 (Homo sapiens, UniProt P19419 1-428)
T2 sequence: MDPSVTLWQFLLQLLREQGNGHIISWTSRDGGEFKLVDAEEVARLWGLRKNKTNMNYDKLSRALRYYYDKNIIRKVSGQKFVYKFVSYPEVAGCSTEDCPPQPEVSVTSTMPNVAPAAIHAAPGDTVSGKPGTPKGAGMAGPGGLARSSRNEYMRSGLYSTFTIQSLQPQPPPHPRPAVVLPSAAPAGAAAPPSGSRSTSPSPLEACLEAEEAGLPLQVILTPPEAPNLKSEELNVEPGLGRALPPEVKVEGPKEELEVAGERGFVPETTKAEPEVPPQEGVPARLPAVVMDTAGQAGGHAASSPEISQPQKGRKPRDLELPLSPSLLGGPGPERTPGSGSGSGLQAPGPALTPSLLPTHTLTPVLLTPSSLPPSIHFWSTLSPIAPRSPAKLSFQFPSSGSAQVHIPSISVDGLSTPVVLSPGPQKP
How it was run: as §1

[3] = target: T3, GABPA (Homo sapiens, UniProt Q06546 1-454)
T3 sequence: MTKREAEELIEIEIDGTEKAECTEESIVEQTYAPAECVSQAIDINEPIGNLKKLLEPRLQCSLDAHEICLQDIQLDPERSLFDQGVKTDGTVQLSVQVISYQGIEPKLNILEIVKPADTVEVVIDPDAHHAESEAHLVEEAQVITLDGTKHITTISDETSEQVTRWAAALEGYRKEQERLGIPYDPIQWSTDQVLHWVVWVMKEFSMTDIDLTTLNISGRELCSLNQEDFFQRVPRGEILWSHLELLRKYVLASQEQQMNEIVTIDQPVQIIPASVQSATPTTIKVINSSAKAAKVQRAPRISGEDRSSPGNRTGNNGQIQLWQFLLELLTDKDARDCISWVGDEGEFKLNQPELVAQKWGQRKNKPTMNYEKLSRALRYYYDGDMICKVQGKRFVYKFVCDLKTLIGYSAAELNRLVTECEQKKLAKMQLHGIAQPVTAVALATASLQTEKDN
How it was run: as §1

[4] = target: T4, ERG (Homo sapiens, UniProt P11308 1-479)
T4 sequence: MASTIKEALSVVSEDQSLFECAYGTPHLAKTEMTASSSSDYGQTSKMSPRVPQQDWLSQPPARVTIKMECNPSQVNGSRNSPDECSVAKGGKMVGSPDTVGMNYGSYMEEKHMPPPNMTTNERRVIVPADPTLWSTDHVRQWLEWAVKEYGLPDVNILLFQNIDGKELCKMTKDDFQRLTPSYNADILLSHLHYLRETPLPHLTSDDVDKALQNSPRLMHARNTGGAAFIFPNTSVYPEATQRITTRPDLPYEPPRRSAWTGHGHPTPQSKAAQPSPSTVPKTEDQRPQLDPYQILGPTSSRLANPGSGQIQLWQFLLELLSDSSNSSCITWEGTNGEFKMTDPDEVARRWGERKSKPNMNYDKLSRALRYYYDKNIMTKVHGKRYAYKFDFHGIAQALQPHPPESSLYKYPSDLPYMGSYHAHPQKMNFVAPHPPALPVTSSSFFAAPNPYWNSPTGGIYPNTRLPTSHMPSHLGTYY
How it was run: as §1

[5] = target: ELF1 (Homo sapiens, UniProt P32519 1-619)
Sequence of ELF1 (P32519 whole entry): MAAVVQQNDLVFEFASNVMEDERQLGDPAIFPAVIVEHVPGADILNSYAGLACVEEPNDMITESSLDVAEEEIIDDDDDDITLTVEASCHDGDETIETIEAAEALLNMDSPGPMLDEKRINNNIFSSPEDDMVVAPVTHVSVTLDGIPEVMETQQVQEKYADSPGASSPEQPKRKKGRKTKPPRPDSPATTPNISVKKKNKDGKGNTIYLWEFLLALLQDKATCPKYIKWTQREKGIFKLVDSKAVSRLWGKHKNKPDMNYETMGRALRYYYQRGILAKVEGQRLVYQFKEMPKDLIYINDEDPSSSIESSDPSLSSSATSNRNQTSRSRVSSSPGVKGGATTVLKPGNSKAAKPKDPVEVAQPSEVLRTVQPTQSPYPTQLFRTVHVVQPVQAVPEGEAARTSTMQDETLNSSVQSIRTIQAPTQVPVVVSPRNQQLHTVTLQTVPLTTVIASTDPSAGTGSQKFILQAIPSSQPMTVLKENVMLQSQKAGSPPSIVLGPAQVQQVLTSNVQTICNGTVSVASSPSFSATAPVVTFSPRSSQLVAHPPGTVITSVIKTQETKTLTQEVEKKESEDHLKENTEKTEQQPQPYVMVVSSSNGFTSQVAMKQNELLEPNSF
How it was run: as §1

[6] = target: T5, EHF (Homo sapiens, UniProt Q9NZC4 1-300)
T5 sequence: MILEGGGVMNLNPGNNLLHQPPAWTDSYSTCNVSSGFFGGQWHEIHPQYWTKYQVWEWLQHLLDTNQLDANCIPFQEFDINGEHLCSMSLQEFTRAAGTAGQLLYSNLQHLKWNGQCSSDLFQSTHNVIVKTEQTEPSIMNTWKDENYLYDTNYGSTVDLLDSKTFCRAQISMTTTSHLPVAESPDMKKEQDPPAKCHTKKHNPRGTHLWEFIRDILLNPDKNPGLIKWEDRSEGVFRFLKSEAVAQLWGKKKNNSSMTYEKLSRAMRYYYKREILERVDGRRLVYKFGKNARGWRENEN
How it was run: as §1

[7] = target: SPI1 (Homo sapiens, UniProt P17947 1-270)
How it was run: as §1

[8] = target: SPIB (Homo sapiens, UniProt Q01892 1-262)
Sequence of SPIB (Q01892 whole entry): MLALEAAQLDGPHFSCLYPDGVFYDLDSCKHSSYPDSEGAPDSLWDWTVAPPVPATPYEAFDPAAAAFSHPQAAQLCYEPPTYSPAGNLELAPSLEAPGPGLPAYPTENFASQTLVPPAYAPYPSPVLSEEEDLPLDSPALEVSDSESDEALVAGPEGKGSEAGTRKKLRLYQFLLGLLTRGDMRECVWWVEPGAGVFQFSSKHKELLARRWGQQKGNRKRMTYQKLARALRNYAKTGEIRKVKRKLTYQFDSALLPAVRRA
How it was run: as §1

[9] = target: T6, ELK3 (Homo sapiens, UniProt P41970 1-407)
T6 sequence: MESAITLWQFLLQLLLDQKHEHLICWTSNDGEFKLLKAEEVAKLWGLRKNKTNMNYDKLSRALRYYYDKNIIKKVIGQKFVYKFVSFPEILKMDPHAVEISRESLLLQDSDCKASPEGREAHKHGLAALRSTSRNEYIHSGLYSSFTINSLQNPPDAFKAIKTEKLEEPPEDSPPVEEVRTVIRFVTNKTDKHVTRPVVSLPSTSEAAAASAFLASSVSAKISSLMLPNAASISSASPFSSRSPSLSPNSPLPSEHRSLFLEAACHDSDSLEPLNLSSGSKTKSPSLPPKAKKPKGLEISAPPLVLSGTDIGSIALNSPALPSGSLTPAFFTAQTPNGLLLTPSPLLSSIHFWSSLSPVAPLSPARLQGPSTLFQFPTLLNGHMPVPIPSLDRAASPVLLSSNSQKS
How it was run: as §1

Sequence	binding signal [1]	binding signal [2]	binding signal [3]	binding signal [4]	binding signal [5]	binding signal [6]	binding signal [7]	binding signal [8]	binding signal [9]
ATGAAT	1.16 fold enrichment (6-mer frequency, TF over GST control)	1.16 fold enrichment (6-mer frequency, TF over GST control)	1.2 fold enrichment (6-mer frequency, TF over GST control)	1.11 fold enrichment (6-mer frequency, TF over GST control)	1.07 fold enrichment (6-mer frequency, TF over GST control)	1.14 fold enrichment (6-mer frequency, TF over GST control)	1.15 fold enrichment (6-mer frequency, TF over GST control)	1.23 fold enrichment (6-mer frequency, TF over GST control)	1.12 fold enrichment (6-mer frequency, TF over GST control)
GGCTTC	1.68 fold enrichment (6-mer frequency, TF over GST control)	1.8 fold enrichment (6-mer frequency, TF over GST control)	1.57 fold enrichment (6-mer frequency, TF over GST control)	1.79 fold enrichment (6-mer frequency, TF over GST control)	1.62 fold enrichment (6-mer frequency, TF over GST control)	1.78 fold enrichment (6-mer frequency, TF over GST control)	1.65 fold enrichment (6-mer frequency, TF over GST control)	1.78 fold enrichment (6-mer frequency, TF over GST control)	1.81 fold enrichment (6-mer frequency, TF over GST control)
TAAAAT	1.17 fold enrichment (6-mer frequency, TF over GST control)	1.2 fold enrichment (6-mer frequency, TF over GST control)	1.25 fold enrichment (6-mer frequency, TF over GST control)	1.19 fold enrichment (6-mer frequency, TF over GST control)	1.24 fold enrichment (6-mer frequency, TF over GST control)	1.1 fold enrichment (6-mer frequency, TF over GST control)	1.25 fold enrichment (6-mer frequency, TF over GST control)	1.2 fold enrichment (6-mer frequency, TF over GST control)	1.1 fold enrichment (6-mer frequency, TF over GST control)
AACCCT	1.31 fold enrichment (6-mer frequency, TF over GST control)	1.4 fold enrichment (6-mer frequency, TF over GST control)	1.29 fold enrichment (6-mer frequency, TF over GST control)	1.23 fold enrichment (6-mer frequency, TF over GST control)	1.35 fold enrichment (6-mer frequency, TF over GST control)	1.18 fold enrichment (6-mer frequency, TF over GST control)	1.32 fold enrichment (6-mer frequency, TF over GST control)	1.29 fold enrichment (6-mer frequency, TF over GST control)	1.5 fold enrichment (6-mer frequency, TF over GST control)
AATCTA	1.07 fold enrichment (6-mer frequency, TF over GST control)	1.06 fold enrichment (6-mer frequency, TF over GST control)	1.05 fold enrichment (6-mer frequency, TF over GST control)	1.17 fold enrichment (6-mer frequency, TF over GST control)	1.17 fold enrichment (6-mer frequency, TF over GST control)	1.17 fold enrichment (6-mer frequency, TF over GST control)	1.12 fold enrichment (6-mer frequency, TF over GST control)	1.17 fold enrichment (6-mer frequency, TF over GST control)	1.12 fold enrichment (6-mer frequency, TF over GST control)
GCCCTA	1.29 fold enrichment (6-mer frequency, TF over GST control)	1.24 fold enrichment (6-mer frequency, TF over GST control)	1.21 fold enrichment (6-mer frequency, TF over GST control)	1.15 fold enrichment (6-mer frequency, TF over GST control)	1.19 fold enrichment (6-mer frequency, TF over GST control)	1.12 fold enrichment (6-mer frequency, TF over GST control)	1.19 fold enrichment (6-mer frequency, TF over GST control)	1.28 fold enrichment (6-mer frequency, TF over GST control)	1.19 fold enrichment (6-mer frequency, TF over GST control)
ACAATC	1.08 fold enrichment (6-mer frequency, TF over GST control)	1.09 fold enrichment (6-mer frequency, TF over GST control)	1.19 fold enrichment (6-mer frequency, TF over GST control)	1.16 fold enrichment (6-mer frequency, TF over GST control)	1.21 fold enrichment (6-mer frequency, TF over GST control)	1.13 fold enrichment (6-mer frequency, TF over GST control)	1.12 fold enrichment (6-mer frequency, TF over GST control)	1.09 fold enrichment (6-mer frequency, TF over GST control)	1.13 fold enrichment (6-mer frequency, TF over GST control)
TGTCTT	1.29 fold enrichment (6-mer frequency, TF over GST control)	1.2 fold enrichment (6-mer frequency, TF over GST control)	1.38 fold enrichment (6-mer frequency, TF over GST control)	1.34 fold enrichment (6-mer frequency, TF over GST control)	1.35 fold enrichment (6-mer frequency, TF over GST control)	1.31 fold enrichment (6-mer frequency, TF over GST control)	1.2 fold enrichment (6-mer frequency, TF over GST control)	1.26 fold enrichment (6-mer frequency, TF over GST control)	1.38 fold enrichment (6-mer frequency, TF over GST control)
